In the supplement of paper PMC3334620:
Whole data set: some 33,000 sequences, median “E-score (-0.5 to 0.5)” near -0.043, cut for the highest 2% near 0.37. For the sample, the highest values were picked, then their nearest neighbours and some sequences at random.

biological target: T1, Upc2 (UniProt Q12151); assay: PBM E-score (8-mer binding enrichment) (E-score (-0.5 to 0.5)); higher = stronger / more preferred TF binding; conditions: protein concentration: 200 nM; construct: GST-full length
T1 sequence: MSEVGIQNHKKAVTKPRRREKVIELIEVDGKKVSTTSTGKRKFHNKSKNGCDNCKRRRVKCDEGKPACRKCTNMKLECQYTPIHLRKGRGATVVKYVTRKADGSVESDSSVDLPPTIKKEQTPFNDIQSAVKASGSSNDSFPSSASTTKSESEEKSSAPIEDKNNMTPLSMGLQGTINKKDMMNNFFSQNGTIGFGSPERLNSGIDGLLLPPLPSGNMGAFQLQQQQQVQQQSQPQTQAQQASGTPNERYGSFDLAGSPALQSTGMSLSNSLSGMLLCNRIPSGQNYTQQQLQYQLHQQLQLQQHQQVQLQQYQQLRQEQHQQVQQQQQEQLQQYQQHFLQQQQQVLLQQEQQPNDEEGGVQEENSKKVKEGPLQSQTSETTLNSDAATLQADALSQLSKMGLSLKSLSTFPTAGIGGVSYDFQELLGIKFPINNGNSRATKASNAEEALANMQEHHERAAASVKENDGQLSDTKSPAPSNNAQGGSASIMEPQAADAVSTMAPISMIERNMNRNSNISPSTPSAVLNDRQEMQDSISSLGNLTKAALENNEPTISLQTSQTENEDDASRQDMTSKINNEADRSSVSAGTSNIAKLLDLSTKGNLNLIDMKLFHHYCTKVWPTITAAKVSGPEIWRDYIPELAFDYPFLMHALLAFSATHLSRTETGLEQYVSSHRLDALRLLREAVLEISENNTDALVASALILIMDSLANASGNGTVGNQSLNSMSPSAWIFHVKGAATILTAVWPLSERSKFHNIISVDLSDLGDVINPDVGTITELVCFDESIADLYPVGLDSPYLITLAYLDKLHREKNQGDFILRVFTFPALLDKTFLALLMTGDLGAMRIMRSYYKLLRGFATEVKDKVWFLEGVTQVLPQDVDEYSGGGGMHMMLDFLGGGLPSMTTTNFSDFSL
Procedure: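 Universal 'all 10-mer' protein binding microarrays (Agilent AMADID 015681) probed with GST-tagged S. cerevisiae TFs (full-length or DBD) made by in vitro transcription/translation (PURExpress), about 100-200 nM. Bound TF was detected with fluorescent anti-GST. Each ungapped 8-mer (which stands for itself and its reverse complement) is scored by the PBM enrichment score (E-score), a modified Wilcoxon-Mann-Whitney statistic from -0.5 to +0.5, computed with the Universal PBM Analysis Suite. Scale: above 0.35 generally sequence-specific binding.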

Sequence | PBM E-score
GTACTCTA | -0.0205
CGGATTTA | 0.0862
GGTAGTTA | -0.14
ATATCGTA | 0.427
AAAATCTG | -0.0273
GGAAACAA | -0.0508
GCCGTACA | 0.4
CTTTCTCA | 0.0661
AGTACTAC | 0.119
AGATAAAG | -0.0496
GCCTCCCC | -0.149
ATACGTAA | 0.334
CGCTCGTA | 0.466
GTACGAAA | 0.442
GACGTATC | 0.156
CATCGTCA | -0.163
GATACGAA | 0.454
ACCTCAGT | -0.0386
CGTATATA | 0.458
ACTATACA | 0.11
CTCTATAC | 0.397
ATCTCGTC | 0.123

Sequence | PBM E-score
CTATCGTA | 0.43
AATCTGAA | -0.00542
ATATATAC | 0.265
AATCAAAA | -0.0286
CACGTAAG | 0.105
CACTTTCA | -0.151
GCCACATA | -0.153
GGTCTGAA | 0.0866
TGATCCAA | -0.132
CGTTCGGA | 0.265
AGTATGGA | -0.128
CAACCTCA | -0.0655
CGCATACG | 0.439
CAGATTGG | -0.303
CCGTACCA | 0.368
CTAAGCGA | 0.416
ACCGTTTA | 0.458
CGAGCATA | 0.175
GAGGTCAA | -0.0747
AAAGAGTT | -0.235
GGATCGAC | -0.14
CATAGGTC | -0.0923

Sequence | PBM E-score
CAGATCAC | -0.266
GCACCGTA | 0.371
ACTTATTG | -0.116
CACGAGGA | 0.0675
CTTCGTGA | 0.112
CATATAAG | 0.17
CGCATTCA | -0.00072
AACATACG | 0.39
ATCGAAGC | -0.00965
GAACCACA | -0.0218
CCTCAGCA | -0.21
AACGTACA | 0.266
GCCAACGC | -0.0104
CGTTCCCA | 0.373
CTGCTCAC | 0.00302
CAGTCGTA | 0.416
CCACAGAC | -0.169
AAAACTCA | -0.0631
ATACGTAC | 0.339
CTGCTACC | -0.161
CGTACGTA | 0.364
GACGAGGC | 0.0687

Sequence | PBM E-score
ACTCGTTA | 0.35
AACCATAA | -0.0292
GGTACGAC | 0.475
GGGAACCA | -0.165
AGCGACTA | 0.154
GTTAGCCA | -0.0759
GCGTACCA | 0.215
CACGAGTC | 0.00415
ATAGAACG | 0.253
CCGAGGCC | 0.102
CAACGAGC | 0.286
ATAGTTTG | -0.0286
AGCGTTAC | 0.0438
ACAACGAC | 0.258
ACCAGGAC | -0.0418
AGTACAGA | -0.0613
ACCGACCG | 0.13
CTTCTTAA | 0.0092
ACCGAATA | 0.0988
GTTAAAAA | 0.11
ACGAGAGA | 0.343
